From PubChem BioAssay
The entries come from a sample that favours hits as a whole.
Giardia FBPA inh – blocks Giardia fructose-bisphosphate aldolase activity; A8B2U2; Potency, µM (doses to about 59.6 µM), for the others: at the top dose activity, negative = inhibition, actives largely listed as inhibitors; purified Giardia FBPA; AID 2451; actives 0.71% (n = 290,000); also: potency is read from the fitted curve at half-maximal effect; % is scaled to controls: 0 for no effect and ±100 for the full control effect; nearly all actives have a fitted effect of over 55% in size
Target sequence (A8B2U2 whole entry, looked up): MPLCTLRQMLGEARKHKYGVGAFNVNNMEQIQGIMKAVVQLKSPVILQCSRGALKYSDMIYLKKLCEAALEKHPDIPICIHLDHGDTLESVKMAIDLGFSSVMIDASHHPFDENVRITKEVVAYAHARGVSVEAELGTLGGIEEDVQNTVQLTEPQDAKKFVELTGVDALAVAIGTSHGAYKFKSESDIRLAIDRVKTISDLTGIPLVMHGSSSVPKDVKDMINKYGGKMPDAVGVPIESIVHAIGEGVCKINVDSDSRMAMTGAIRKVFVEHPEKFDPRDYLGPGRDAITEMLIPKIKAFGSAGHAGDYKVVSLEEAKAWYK
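40 nM FBPA preincubated 10 min at RT with compound (up to 57.5 uM final), then substrate plus GAPDH/TPI/NAD/arsenate coupling and diaphorase/resazurin added. Fluorescence read after 20 min at RT, 525/598 nm.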
Tb PYK inh – blocks Trypanosoma brucei pyruvate kinase. Q57TT1. TbPYK enzyme, Kinase-Glo Plus ATP luminescence, 45 min. Potency, µM (doses to about 76.8 µM), inactives show top-dose activity, negative = inhibition, most hits filed as inhibitors. actives 0.12% (n = 410,000). AID 624173; also: potency is read from the fitted curve at half-maximal effect; % is scaled to controls: 0 for no effect and ±100 for the full control effect; nearly all actives have a fitted effect of over 50% in size
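Luminescent Kinase-Glo Plus end-point after 45 min room-temperature reaction of T. brucei pyruvate kinase started with 130 uM ADP (final). Buffer TEA 50 mM pH 7.2 with KCl, MgCl2, BSA, Tween-20; titration-based qHTS with fitted concentration-effect curves.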
LmPK inh – inhibitors of Leishmania mexicana pyruvate kinase; actives 0.37% (n = 290,000); AID 1721; purified LmPK, Kinase-Glo ATP luminescence, 1 h; Potency, µM (top dose mostly 57.5 µM), for the others: at the top dose activity change, negative = inhibition, usual class: inhibitors; also: potency is read from the fitted curve at half-maximal effect; % is scaled to controls: 0 for no effect and ±100 for the full control effect
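ATP generated from ADP (0.1 mM) and PEP (0.5 mM) by 0.1 nM LmPK over 1 h at room temperature (pH 7.2 imidazole buffer) was detected by coupled luciferase luminescence. Values were normalized to uninhibited and no-enzyme wells.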
Sm TGR inh – inhibitors of Schistosoma mansoni thioredoxin glutathione reductase; AID 485364; Potency, µM (series often up to 114 µM), inactives show top-dose activity change, negative = inhibition, hits mostly inhibitors; purified TGR, DTNB reduction, TNB absorbance 405 nm; actives 3% (n = 360,000); also: potency is read from the fitted curve at half-maximal effect; % is scaled to controls: 0 for no effect and ±100 for the full control effect; nearly all actives have a fitted effect of over 60% in size
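First, TGR (20 nM dispensed) and NADPH were mixed with compound. Second, a 15 min room-temperature incubation followed. Third, further NADPH and then DTNB were added to start the reaction. Finally, TNB absorbance was monitored kinetically.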
Shiga inhibitor – Shiga toxin inhibition | Vero cells, Shiga toxin protein synthesis inhibition reporter | AID 2315 | inhibition, % at 38.7 µM | actives 9.2% (n = 290,000); in the data active = inhibition mostly above about 28%, no sharp cut-off; inactive = mostly below about 43%; also: 0% is about no effect
CHX counter – counter-screen hit for Shiga toxin inhibitors, cycloheximide; max response, %; actives 12% (n = 300,000); cell reporter, cycloheximide protein synthesis inhibition counterscreen; AID 2314; in the data active = max response mostly above about 13%, no sharp cut-off; inactive = mostly below about 14%; also: read at 38.3 µM for the half of the compounds with a filed dose; 0% is about no effect
Numbers without * were called inactive; ? = inconclusive; / = not tested or not shown; + = active, no number; [ ] = dose if it differs, or a comment. Unless noted, calls follow the shape of the dose curve; as a rule, active = well fitted curve in the direction sought with a large enough effect; inconclusive = small, poorly fitted or top-dose-only effect, or another doubt; inactive = no such curve, though single readings can be large; an effect the other way counts as inactive or inconclusive.

SMILES	Giardia FBPA inh	Tb PYK inh	LmPK inh	Sm TGR inh	Shiga inhibitor	CHX counter
Clc1ccc(Nc2c(-c3cccs3)nc3ccc(Cl)cn23)cc1	/	-8.5%	/	-8.9%	/	/
COCCN=c1scc(-c2ccccc2)n1/N=C/c1c[nH]c2ccccc12	-8.5%	2.1%	7.8%	-7.5%	29.5	16.7*
COc1ccc(N(C(=O)c2cnccn2)C(C(=O)NCc2ccccc2)c2ccc(O)cc2)cc1 (configuration not stated)	1.7%	1.8%	-4.6%	28.2µM*	75.3*	27.8*
O=C(CC1SC(N2CCCCC2)=NC1=O)Nc1cccc(C(=O)Nc2ncccc2O)c1 (configuration not stated)	/	-5.4%	/	-9.9%	/	/
O=C1Nc2ccccc2/C1=N\c1sc2c(c1C(=O)Nc1ccccc1)CCCC2	-2.1%	/	-2.8%	1.4%	22.4*	8.4
O=C(N/N=C/c1ccc2cccc(OCc3ccccc3)c2n1)c1ccc(Br)cc1	-0.2%	-3.9%	0.7%	-8.8%	38.0	18.0*
Cc1cccc(NC(=O)c2c(O)c3ccccc3n(C)c2=O)c1	2.4%	-1.8%	-0.2%	-4.9%	/	24.9*
Cn1c(=O)c2c(nc3n(-c4ccc(O)cc4)c(-c4ccc(Br)cc4)cn23)n(C)c1=O	/	3.7%	/	0.6%	/	/
Clc1cccc(N/N=C/c2ccc(N3CCOCC3)cc2)c1	1.8%	5.7%	0.6%	-30.8%	31.6	37.7*
Cn1c(=O)n(C)c2cc3[nH]cnc3cc21	-21.3%	2.4%	4.8%	5.4%	21.3	5.5
CN(C)c1ccc(C=NN2CCCCCC2)cc1	/	-9.8%	/	/	/	/
COc1ccc2cc(CCNC(=O)c3ccco3)c(=O)[nH]c2c1	9.5%	-10.9%	-6.0%	-1.4%	95.1*	58.2*
CN(CC(=O)NCc1ccco1)S(=O)(=O)c1cccc2cccnc12	-0.2%	-8.0%	0.4%	20µM*	-7.6	-5.9
Fc1ccc(NCc2ccccc2F)cc1Cl	/	3.4%	-0.5%	-17.4%	38.0	13.5
O=C(NC(=S)NNC(=O)c1ccco1)c1ccc(F)cc1	16.7%	?	0.7%	?	+	24.0*
COc1ccc(-c2nc(CN(C)C(C)c3ccon3)c(C)o2)c(C)c1C (configuration not stated)	-1.3%	0.7%	-4.6%	3.1%	13.0	7.1
Cc1cccc(CNC(=O)C2CCN(c3nc4ccc(Cl)cc4[nH]3)CC2)c1	/	0.0%[15.4 µM]	/	4.2%	/	/
O=c1[nH]c(/C=C\c2cccc(F)c2)nc(O)c1[N+](=O)[O-]	3.3%	4.2%	2.6%	5.1%	/	-2.2
CN(C)/C=C1\N=C(c2ccc3c(c2)OCO3)OC1=O	-0.7%	1.8%	-5.0%	-14.5%	63.9*	27.5*
CCCCC(c1nnnn1Cc1ccco1)N1CCN(c2nc3ccccc3s2)CC1 (configuration not stated)	-1.3%	-4.2%	0.7%	?	62.4*	23.0*
Cc1cc2ncc(-c3cccc(Cl)c3)cn2n1	3.3%	1.2%	2.7%	18.2%	75.5*	47.6*
O=c1c2ncn([C@@H]3O[C@@H]4COP(=O)(O)O[C@H]4[C@H]3O)c2nc2[nH]c(-c3ccccc3)cn12	-1.3%	/	/	/	-7.3	-4.2
COCC(=O)N1CCC2(CCN(Cc3ccccc3)CC2)CC1	1.1%	-2.6%	/	/	/	/
COc1ccc(NC(=O)CN2CCCN(Cc3ccc(Cl)cc3)S2(=O)=O)cc1Cl	/	0.4%	/	1.7%	/	/
C/C(=N/NC(=O)c1ccc(Br)o1)c1cccc(NC(=O)c2ccc(F)cc2)c1	/	-3.8%	-8.7%	0.0%	120.0*	48.9*
SMILES	Giardia FBPA inh	Tb PYK inh	LmPK inh	Sm TGR inh	Shiga inhibitor	CHX counter
Cc1ccc(Cc2nc3ccccc3[nH]2)cc1	-3.7%	1.7%	-0.2%	3.6%	31.1	7.8
CC(C)c1ccc(NC2CCCN(C(=O)c3cccs3)C2)cc1 (configuration not stated)	-11.0%	-14.6%	4.7%	3.3%	22.7*	31.6*
COc1ccc(N=c2oc3c(OC)cccc3cc2C(=O)NCc2ccco2)cc1OC	-11.0%	3.7%	-1.4%	-1.5%	27.7	10.8
CC(C)(C)c1ccc(-c2noc(CNC(=O)c3ccco3)n2)cc1	-9.8%	-0.7%	-0.2%	4.9%	37.3	31.7*
Cc1nn(C)cc1CN(C)C(=O)CCc1nnc(CCC2CCCCC2)o1	1.7%	0.9%	-3.4%	1.0%[57.1 µM]	64.2	10.9*
CCc1ccc(/C=N/NC(=O)c2cc(C)on2)s1	-0.1%	-8.1%	0.6%	-0.8%	+	35.3*
COc1ccc(-n2ncc3c(N4CCC(C)CC4)ncnc32)cc1	-11.8%	-2.3%	0.6%	0.0%	26.2*	20.1*
O=S(=O)(c1ccc2c(c1)OCCO2)C1CCN(S(=O)(=O)c2c(F)cccc2F)CC1	/	/	/	/	24.1	5.2
Cc1ccc2nc(-c3ccc(Cl)c(NC(=O)COc4ccc(C(C)C)cc4)c3)oc2c1	/	-5.9%	/	-14.0%	/	/
O=C(c1cc2ccccc2c(=O)o1)N1CCCCCC1	1.7%	-6.8%	2.1%	0.3%	141.4*	71.3*
CC(=O)OCCCNc1cc(SCc2ccco2)c2nonc2c1[N+](=O)[O-]	-15.2%	-6.7%	-1.2%	7.08µM*	-5.8	-2.0
O=C(Nc1cnn(Cc2c(Cl)cccc2Cl)c1)c1ccc([N+](=O)[O-])cc1	0.4%	-5.8%	5.9%	-0.3%	86.9*	53.4*
Cc1ccc(C(=O)NCCCN2CCOCC2)c(C)c1	-3.3%	-0.3%	-1.9%	0.0%	41.7	19.5*
O=C(Nc1cccc(Cl)c1)N1CCN(c2ncccn2)CC1	-1.0%	0.0%	-9.5%	3.8%	16.4	13.8*
CCC(CC)C(=O)OCC(=O)Nc1cccc([N+](=O)[O-])c1	-1.6%	0.2%	-1.5%	-0.4%	37.2*	14.7*
CC(=O)C1=C(c2ccccc2)N(C(C)=O)n2c(nnc2C2CCCCC2)S1	/	2.6%	/	5.4%	/	/
COc1ccc(CN2CCn3ncc(C(=O)Nc4ccccc4)c3C2=O)cc1	6.0%	-4.1%	0.2%	12.5%	52.5*	32.4*
COc1ccc(/C=C2\CCc3ccccc3C2=O)cc1Cn1nc(C)cc1C	-10.9%	-5.8%	2.0%	-0.5%	43.7	21.2*
O=C(Nc1cccc(Cl)c1)Nc1ccccc1C(=O)NCc1ccco1	-15.0%	-2.0%	-21.2%	-25.6%	55.2*	32.4*
CC(C)N(Cc1cc2ccccc2[nH]c1=O)C(=O)c1cccnc1	-0.1%	3.8%	1.3%	-30.0%	-12.9	2.5
NC(=O)C1CCN(C(=O)COCc2cc(-c3ccc4c(c3)OCO4)on2)CC1	14.2%	5.9%	-2.5%	-6.3%	9.8	16.8
Cc1ccc(-c2csc3ncnc(SCC(=O)c4ccc5c(c4)OCCO5)c23)cc1	18.1%	1.2%	0.3%	27.3%	-14.6	-2.8
O=C(NCc1cccnc1)C1c2ccccc2C(=O)N1Cc1ccco1 (configuration not stated)	-0.9%	-2.8%	-1.0%	35.5µM*	-9.8	-1.2
